A selection: hits, their analogues and other compounds. The true share with any hit is near 9.4%.
SARS PLpro yeast – blocks SARS-CoV papain-like protease in a yeast assay; S. cerevisiae expressing SARS-CoV PLpro, growth rescue; Potency, µM (top dose mostly 32.9 µM), without a hit: top-dose activity, positive = growth rescue, most hits filed as activators; 0.19% of 330,000 active; AID 485353; calls by dose curve; further: 0% is about no effect; nearly all actives have a fitted effect of over 55% in size
Pf growth 48h – inhibits P. falciparum growth in the first generation, 48 h. 5.9% of 310,000 active. P. falciparum luciferase growth in erythrocytes, 48 h. Potency, µM (highest dose often 28.7 µM), inactives show at the highest dose activity change, negative = inhibition, actives largely listed as inhibitors; further: on the % scale 0 is the no-effect control and ±100 the full control effect
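In quantitative HTS format, infected erythrocytes bearing luciferase-reporter parasites were treated for a single generation at 37 C. Luminescence after adding detection reagent served as the growth measure.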
AMA1-RON2 inh – AMA1-RON2 (P. falciparum) interaction inhibition | 0.2% of 360,000 active | Potency, µM (series often up to 58.2 µM), for the others: at the top dose activity change, negative = inhibition, hits mostly inhibitors | AlphaScreen AMA1-biotinylated RON2 peptide binding;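 further: 0% = vehicle wells and -100% = peptide control; nearly all actives have a fitted effect of over 45% in size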
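AMA1 (3D7) with his tag at 25 nM final met compounds first, then biotinylated RON2 peptide at 25 nM; detection used donor plus acceptor beads, 10 µg/mL apiece, read by AlphaScreen after 30 min at room temperature.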
Pf growth 96h – inhibits malaria parasite growth, 96 h; AID 504834; 6.9% of 320,000 active; P. falciparum luciferase reporter growth, 96 h; Potency, µM (doses to about 28.7 µM), for inactives: top-dose activity change, negative = inhibition, hits mostly inhibitors; further: on the % scale 0 is the no-effect control and ±100 the full control effect
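Delayed-death screen, second-generation endpoint: infected erythrocytes, 2% hematocrit, 0.05% parasitemia final; 96 hours at 37 C, 5% CO2; luciferase detection reagent; luminescence decrease equals reduced growth.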
Active calls of the source: *; u = inconclusive; x = no result shown; [ ] = dose if it differs, or a comment. Unless noted, the call rests on the fitted dose curve; in most records, active means well fitted curve in the direction sought with a large enough effect; inconclusive means small, poorly fitted or top-dose-only effect, or another doubt; inactive means no such curve, though single readings can be large; an effect the other way counts as inactive or inconclusive. Potency means the concentration at half of the fitted maximal effect.

SMILES	SARS PLpro yeast	Pf growth 48h	AMA1-RON2 inh	Pf growth 96h
CC(OC(=O)CCN=C1NS(=O)(=O)c2ccccc21)C(=O)NC1CCCCC1C (centres undefined)	-1%	0%	-13%	10%
CCC(CC)NC(=O)CSc1ccc(S(=O)(=O)N2CCOCC2)cn1	-3%	-22%	-4%	-16%
CCc1ccccc1NC(=O)CN(C)C(=O)c1cc(C2CC2)nc2c1cnn2C(C)C	-3%	12µM*	0%	u
CCn1c(SCC(=O)NC2CCCC2)nnc1C(C)NC(=O)c1ccccc1F (centres undefined)	3%	7%	2%	-2%
COc1cc2ncnc(NCc3ccccc3)c2cc1OC	4%	u	-2%	u
COc1cccc(-c2nnn(CC(=O)O)n2)c1	2%	9%	-6%	u
CN(CCCC(=O)Nc1ccc(Br)cc1F)S(=O)(=O)c1ccccc1	-6%	-4%	-3%	6.6µM*
Cc1ccc(S(=O)(=O)N2CCN(C(=O)CSc3ncc(C(F)(F)F)cc3Cl)CC2)cc1	0%	u	-2%	u
Cc1ccc(OC(=O)COc2ccccc2C)cc1	0%	-2%	25%	15%
Cn1c(SCC(=O)Nc2cccc(F)c2)nc2c(c1=O)SCC2	20%	u	9%	2.6µM*
COc1ccc2c(c1)Cc1sc(NC(=O)c3ccccc3)nc1-2	-11%	x	26%	2.9µM*
Cc1csc(NC(=O)CN2C(=O)COc3ccc(Cl)cc32)n1	14%	-9%	-9%	6%
Cc1ccc(OCC(=O)NC2CCS(=O)(=O)C2)cc1 (centres undefined)	10%	x	9%	35%
CCN1c2ccccc2-c2nc3ccccc3n2C1c1ccccn1 (centres undefined)	-12%	u	15%	u
O=C(c1ccco1)N1CCN(C(c2ccc(F)cc2)c2nnnn2Cc2cccs2)CC1 (centres undefined)	0%	u	6%	0.93µM*
Cc1ccc(OCC(=O)NC2CCS(=O)(=O)C2)c(C)c1 (centres undefined)	0%	8%	8%	5.9µM*
COC(=O)c1c(NC(=O)C2COc3ccccc3O2)sc2c1CCN(C(C)=O)C2 (centres undefined)	-4%	u	15%	u
Cc1cc(C)cc(N2C(=O)c3nccnc3C2=O)c1	-7%	13%	6%	12µM*
COc1ccccc1NC(=S)N1CCC(c2nc3cc(C)c(C)cc3[nH]2)CC1	0%	u	-7%	12µM*
CCOC(=O)N1CCN(C(=O)c2cccc(N3C(=O)NC4CC3(C)Oc3ccc(Cl)cc34)c2)CC1 (centres undefined)	x	u	2%	u
O=C(NCCCN1CCCC1=O)c1cc2nc(-c3ccco3)cc(C(F)(F)F)n2n1	22µM*	-2%	-10%	21%
CCOc1ccccc1NC(=O)c1ccccc1-c1ccccc1	-4%	-15%	3%	u
Oc1ccccc1/C=N/Nc1ccccc1	-45%	42%	-15%	25%
C=CCn1c(-c2c(C)nc3cc(C)ccn23)n[nH]c1=S	-1%	23%	-6%	-9%
COc1cccc(C(=O)Nc2ccc3c(c2)CCCN3C(=O)c2cccs2)c1OC	-15%	u	-4%	-8%
SMILES	SARS PLpro yeast	Pf growth 48h	AMA1-RON2 inh	Pf growth 96h
COc1ccc(C2c3ccc4ccccc4c3Oc3ncn(Cc4ccco4)c(=N)c32)cc1OC (centres undefined)	0%	13µM*	-8%[11.6 µM]	u
Cn1c(-c2cccc(Br)c2)n[nH]c1=O	2%	22%	-14%	28%
Cc1[nH]nc(-c2ccc(OCc3cnn(-c4ccccc4)c3)c(C)c2O)c1Oc1ccccc1	-2%	u	57%	u
COc1ccc(NC(=O)NCCN2C(=O)C3C4C=CC(C4)C3C2=O)cc1 (centres undefined)	-1%	94%	-2%	12µM*
Oc1ccc(Cl)cc1Cc1ccccc1	x	11µM*	4%	7.6µM*
O=[N+]([O-])c1ccc(S(=O)(=O)Nc2nc(-c3ccccc3)cs2)cc1	-7%	25%	0%	6.6µM*
O=C(OCc1nnn(Cc2ccccc2)c1-c1c(COC(=O)c2ccccc2)nnn1Cc1ccccc1)c1ccccc1	1%	3.3µM*	-25%	1.9µM*
CCOC(=O)C1(C)NC(c2ccc(N(C)C)cc2)C2C(=O)N(CC)C(=O)C21 (centres undefined)	-2%	7%	-8%	x
CCOC(=O)N1CCC(N2CCN(S(=O)(=O)c3ccc([N+](=O)[O-])cc3)CC2)CC1	-2%	2.1µM*	u	u
CCOC(=O)c1cnn2c(C(F)(F)F)cc(-c3ccco3)nc12	5%	2%	7%	2%
COc1ccc(-c2cc(C)no2)cc1S(=O)(=O)N1CC(=O)Nc2ccccc21	6%	u	6%	-26%
N=c1c2c(-c3ccccc3)c(-c3ccccc3)oc2ncn1CCN1CCOCC1	-19%	7.4µM*	-17%	9.3µM*
O=C(O)Cn1cc(C(=S)N2CCCCC2)c2ccccc21	0%	-1%	-1%	8.3µM*
CCOc1cc(C(=O)Nc2cc3c(cc2N2CCOCC2)n(C)c(=O)n3C)cc(OCC)c1OCC	-11%	-16%	0%	8.3µM*
Cc1cccc(C(=O)N2CCC[C@H]2C(=O)N2CCC[C@H]2C(=O)NCc2ccncc2)c1	x	x	7%	x
Cc1ccccc1CCN(C(=O)Cn1nnc2ccccc21)C(C(=O)NC(C)(C)C)c1ccsc1 (centres undefined)	-7%	u	0%	1.2µM*
COc1ccc(N(C(=O)c2ccco2)C(C(=O)NC2CCCC2)c2cccs2)cc1 (centres undefined)	0%	-27%	9%	-13%
COc1ccc(C2CCCN2C(=S)Nc2cccc(C)c2)cc1OC (centres undefined)	-5%	12µM*	-6%	u
Cc1nn(-c2ccc(C(=O)NCC(c3ccco3)N3CCCC3)cc2)c(C)c1Cl (centres undefined)	4%	u	-2%	0.83µM*
COC(=O)c1cccc(C23CC4(C2)[C@H](CN(Cc2cccnc2)[C@@H]4c2ccccc2)C3c2ccc(Cl)nc2)c1 (some centres undefined)	-3%	13µM*	-12%	12µM*
CC(=O)C1=C(C)NC(SCC(N)=O)=C(C#N)C1c1ccco1 (centres undefined)	-1%	4%	-1%	21%
CN=C1NN=C(c2cc(C)n(-c3c(C)n(C)n(-c4ccccc4)c3=O)c2C)CS1	8%	u	-11%	u
CSc1ccc(COC(=O)c2cc([N+](=O)[O-])ccc2N2CCOCC2)cc1	4%	u	u	u
CC(C1CC1)N(Cc1ccccc1)C(=O)NC(=O)c1ccccc1 (centres undefined)	-5%	-2%	-2%	-2%
